PostGolgi yeast: growth inhibition of a yeast mutant, post-Golgi transport screen; actives 0.9% (n = 98,000); inhibition, % at 10 µM; post-Golgi transport phenotypic cell assay; AID 739;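 note: yeast cells grown in 1536-well plates; yeast grown about 18 h at 30C before absorbance read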
CYP2C9 inh: inhibitors of human CYP2C9 | inhibition, % at 5 µM | CYP2C9 Supersomes, luciferin-H conversion, luminescence | actives 20% (n = 96,000) | P11712 | AID 777;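 active = blocking of liver enzyme CYP2C9 beyond about 50% at 5 µM, limit read from the data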
CYP2C19 act: activators of human cytochrome P450 2C19; P33261; recombinant CYP2C19, luciferin-H EGE luminescence; stronger effect = higher value; 0 = fully inhibited enzyme, 1 = untreated enzyme; activation factor at 5 µM; 96,000 tested, under 10 active;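 active = activation factor of at least 2 at 5 µM in the primary screen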
Target sequence (P33261 whole entry, looked up): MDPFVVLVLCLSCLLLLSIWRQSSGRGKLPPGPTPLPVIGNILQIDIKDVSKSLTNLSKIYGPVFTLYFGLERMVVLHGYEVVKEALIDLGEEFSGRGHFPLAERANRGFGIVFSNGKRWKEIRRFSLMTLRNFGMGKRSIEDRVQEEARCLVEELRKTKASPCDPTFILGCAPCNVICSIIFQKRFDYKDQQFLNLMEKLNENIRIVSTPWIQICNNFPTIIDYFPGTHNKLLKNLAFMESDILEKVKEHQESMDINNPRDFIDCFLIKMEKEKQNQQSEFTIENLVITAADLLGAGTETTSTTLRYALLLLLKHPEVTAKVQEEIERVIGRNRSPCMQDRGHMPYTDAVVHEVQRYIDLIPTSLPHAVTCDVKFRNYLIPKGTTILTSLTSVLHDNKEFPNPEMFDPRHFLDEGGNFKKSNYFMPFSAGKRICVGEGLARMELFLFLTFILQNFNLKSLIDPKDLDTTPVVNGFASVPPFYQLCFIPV
CYP2C19 inhib: inhibitors of human CYP2C19; AID 778; CYP2C19 Supersomes, luciferin-H EGE luminescence, 30 min; actives 21% (n = 96,000); inhibition, % at 5 µM;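 active = CYP2C19 inhibition above a set limit at 5 µM in the primary screen, cut at about 50% in these data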
PostGolgi ctrl: growth of the yeast control strain, post-Golgi counter-screen; efflux-deficient yeast background strain, growth absorbance A615, 16 h; inhibition, % at 10 µM; actives 5% (n = 98,000); AID 738
CYP2C9 activ: CYP2C9 (human) activation | P11712 | recombinant CYP2C9, luciferin-H conversion, luminescence; stronger effect = higher value; factor 1 = untreated enzyme, 0 = blocked | activation factor at 5 µM | actives 1.4% (n = 96,000) | AID 1024;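 active = activation factor of 2 or more for CYP2C9 at a 5 µM dose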
A number is an active result; – = inactive; · = not tested or not shown. Only some compounds are listed: those with a hit (about 32% of all), similar ones and a draw of the others. Cut-off read from the data, not from the text of the source, unless noted: active = inhibition above about 30%; inactive = the rest.

SMILES	PostGolgi yeast	CYP2C9 inh	CYP2C19 act	CYP2C19 inhib	PostGolgi ctrl	CYP2C9 activ
CCn1cc(C(=O)OCC(=O)Nc2cc(S(=O)(=O)N(C)C)ccc2C)c(=O)c2ccc(C)nc21	–	–	–	–	–	–
O=C(NCCC1=CCCCC1)c1ccc2c(=O)n3c(nc2c1)CCCCC3	–	94	–	75	–	–
O=C(N/C(=C/c1cccs1)c1nc2ccccc2[nH]1)c1ccccc1	–	–	–	–	–	–
CC1(C)Cc2c(C#N)c(N3CCN(C(=O)c4ccccc4)CC3)nc(-c3ccco3)c2CS1	–	·	·	·	35	·
CCc1nnc(NC(=O)CSc2nc3c(cc2C#N)CCC3)s1	–	–	–	–	–	–
O=C(O)CP(=O)(c1ccccc1)c1ccccc1	–	–	–	–	–	–
Cc1ccc(S(=O)(=O)N(C)c2ccc(OCC(=O)OCc3c(C)noc3C)cc2)cc1	–	75	–	79	–	–
O=C(N/N=C/c1cccc(Oc2ccccc2)c1)c1ccccc1Br	–	63	–	–	33	–
Cc1cc(NC(=O)Nc2ccc(F)cc2)no1	–	–	–	–	–	–
N#CC1=C(SCC(=O)Nc2ccccc2)NC(=O)CC1c1ccc(O)cc1 (stereo not given)	–	–	–	71	–	–
CCOC(=O)C1=C(C)NC2=C(C1c1ccc([N+](=O)[O-])cc1)S(=O)(=O)c1ccccc12 (stereo not given)	–	62.1	–	–	–	–
CCN(C(=O)c1cccs1)c1nnc(-c2ccncc2)s1	–	71	–	100	–	–
COc1ccc(C2CC(c3ccc(OC)cc3)n3nc(NC(=O)c4ccco4)nc3N2)cc1 (stereo not given)	–	–	–	–	31	–
O=C(NCCc1csc(-c2cccnc2)n1)c1cccc2ccccc12	–	86.2	–	78.9	–	–
COc1ccc(CNC(=O)c2sc(=S)n(-c3ccc(OC)cc3)c2N)cc1	–	–	–	–	–	–
CC(=O)Cc1nsc(NC(=O)c2c(-c3ccccc3Cl)noc2C)n1	–	75.2	–	–	–	–
Cn1cccc1/C=C1\SC(=O)N(CC(=O)Nc2ccc(Cl)cc2)C1=O	–	–	–	–	–	–
N#CCC(=O)N/N=C/c1ccc(Sc2nc3ccccc3s2)o1	–	–	–	78	–	–
CCCCSc1nc(CCC)cc(=O)[nH]1	–	–	–	–	–	–
O=C(OCC(=O)N1CCN(C(=O)c2ccco2)CC1)c1ccccc1C(=O)c1ccc(Cl)cc1	–	–	–	–	–	–
Cc1nc2nc(C)c(CCC(=O)NCc3ccc4c(c3)OCO4)c(C)n2n1	–	–	–	–	–	–
Cc1cc(C)n2nc(C(=O)Nc3cccnc3)nc2n1	–	–	–	–	–	–
COc1cc(NC(=O)C(C)Oc2ccccc2)c(C(=O)O)cc1OC (stereo not given)	–	–	–	–	–	–
CC(C)(C)C(=O)CSc1nc2ncc(Br)cc2[nH]1	–	–	–	91	–	–
CCn1c(SCc2ccccc2Cl)nc2ccccc21	–	–	–	–	–	–
SMILES	PostGolgi yeast	CYP2C9 inh	CYP2C19 act	CYP2C19 inhib	PostGolgi ctrl	CYP2C9 activ
COCc1cc(C)nc(OCC(=O)N/N=C\c2cc(C)n(-c3cccc(C(F)(F)F)c3)c2C)c1C#N	–	65	–	–	–	–
COc1ccc(NC(=O)CCN2CCCCCC2)c(OC)c1	–	–	–	–	–	–
Cc1ccc(-c2noc(CSc3nnc(Cc4cccs4)n3-c3ccccc3)n2)cc1	–	–	–	72	–	–
Cc1ccc(NC2=NC(c3ccc(C)cc3)n3c(nc(C)cc3=O)N2)cc1 (stereo not given)	–	50	–	71	–	–
Cc1c(CN(C)C(=O)CSc2nc(-c3ccco3)cc(C(F)(F)F)n2)cnn1C	–	–	–	–	–	–
COCCCNC(=O)c1cc2c(-c3ccc(Cl)cc3)nn(C)c2s1	–	–	–	–	–	–
COC(=O)c1ccccc1NC(=O)N1CCCC1	–	–	–	–	–	–
CC(O)C(=O)NCCOCCOCCNC(=O)C(C)O (stereo not given)	–	–	–	65.6	–	–
COC(=O)c1ccccc1NC(=O)CN(CCc1ccccc1)S(C)(=O)=O	–	–	–	52	–	–
CC(C)c1ccc(S(=O)(=O)c2n[nH]n3c2nc(=O)c2ccccc23)cc1	–	·	·	·	57	·
COC(=O)c1cccc(NS(=O)(=O)c2cccs2)c1C	–	73.9	–	–	–	–
Cn1c(N)c(C(=O)COC(=O)CCCc2c[nH]c3ccccc23)c(=O)n(C)c1=O	–	–	–	–	–	–
O=C1NC2(C=Cc3c(ccc4ccccc34)O2)Oc2ccccc21 (stereo not given)	–	–	–	–	–	–
CCOC(=O)C1=C(c2ccccc2)Nc2c(c(=O)n(C)c(=O)n2C)C1c1ccc(O)c(OC)c1 (stereo not given)	–	52	–	–	–	–
CCSc1nnc(NC(=O)CSc2nc3c(cc2C#N)CCCC3)s1	–	51	–	–	–	–
Cc1ccccc1-c1coc2cc(O)ccc2c1=O	–	–	–	–	–	2.5
COc1ccc(N2CCN(S(=O)(=O)c3cccc(C(F)(F)F)c3)CC2)cc1	–	–	–	61	–	–
COc1ccc(S(=O)(=O)N2CCC(C(N)=O)CC2)c2ccccc12	–	–	–	–	–	–
O=C(COC(=O)c1ccccc1NC(=O)c1ccco1)NCCC1=CCCCC1	–	83.8	–	–	–	–
CC(=O)NCCOc1cccc2cccnc12	–	–	–	–	–	–
CCc1ccc(/C=C/C(=O)c2c(C)cc(C)[nH]c2=O)cc1	–	–	–	80	–	–
CCOC(=O)c1cccc(NC(=O)CSc2nnc(-c3cccnc3)n2C)c1	–	–	–	–	–	–
Cc1cc(NC(=O)c2ccccc2NS(=O)(=O)c2c(C)c(C)cc(C)c2C)no1	–	66.4	–	–	–	–
CCC(c1nnnn1C1CCCC1)N1CCN(c2ccccc2)CC1 (stereo not given)	–	–	–	–	–	–
CN(CCCNC(=O)c1cn(C)c2ccc(S(=O)(=O)N(C)C)cc2c1=O)c1ccccc1	–	60.1	–	–	–	–
SMILES	PostGolgi yeast	CYP2C9 inh	CYP2C19 act	CYP2C19 inhib	PostGolgi ctrl	CYP2C9 activ
CCCCN(C)CCNS(=O)(=O)c1ccc2c(c1)n(C)c(=O)c(=O)n2C	–	–	–	–	–	–
CCC(=O)Nc1c(-c2cccs2)c(=O)c2ccccc2n1C	–	–	–	–	–	–
O=C(C1CCC1)N1CCc2cc(S(=O)(=O)NCc3ccco3)ccc21	–	–	–	–	–	–
CCOC(=O)CC(NC(=O)c1cccs1)c1ccc(OCC)cc1 (stereo not given)	–	65.4	–	51.8	–	–
O=C(Nc1ccc(C(=O)N2CCCC2)cc1)c1ccccc1F	–	–	–	–	–	–
Cc1ccc(Oc2ncc(CN3CC(C)OC(C)C3)s2)cc1 (stereo not given)	–	–	–	–	–	–

Screens as filed in PubChem.
